A selection: hits, their analogues and other compounds. The true share with any hit is near 3.3%.
esBAF inh: Bmi1 luciferase reporter increase in mESCs, primary screen, esBAF inhibitor project, mouse ES cells, Bmi1 luciferase knock-in, single point. 24 h; 100% = twice the neutral-well signal. reporter increase, % at 12.5 µM. actives 2% (n = 350,000); in the data active = activation above about 40%; inconclusive = no clear call, values can overlap the other calls;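 also: a rise in the Bmi1 reporter signal indicates esBAF inhibition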
MITF TRPM1 HTS: activators of MITF-driven TRPM1 promoter reporter, primary screen, cell-based, SK-MEL-5, luciferase, single point | SK-MEL-5 TRPM1-promoter luciferase, 24 h; % of positive control, neutral wells = 0 | activation, % at 12.5 µM | actives 0.75% (n = 300,000) | AID 588334, 2011;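 active = mean activation of at least 80% with every replicate also reaching 80%; inconclusive = mean reaches 80% but some replicate falls short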
Wnt act: Wnt/beta-catenin pathway activators, primary screen, cell-based, plate reader, single point; Wnt/beta-catenin reporter cell assay, activator; activation, % at 9.35 µM; actives 1.2% (n = 300,000); in the data active = activation above about 30%, passing the limit was not always enough; inconclusive = no clear call, values can overlap the other calls
C2C12 statin: suppressors of statin myotoxicity in C2C12 myotubes, primary screen, cell-based, single point, plate reader; C2C12 myotubes + simvastatin, ATP luminescence, 48 h; scaled: DMSO 0, geranylgeraniol control 100; rescue of ATP level, % at 7.49 µM; actives 0.78% (n = 330,000);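 active = mean ATP rescue above about 67%, or every replicate alone reaching that limit, limit read from the data, passing the limit was not always enough; inconclusive = no clear call, values can overlap the other calls; inactive = mean under the limit and some replicate under it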;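 also: myotubes were challenged with 10 µM simvastatin during compound exposure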
FXN GAA850 act: FXN promoter activators, primary screen, cell-based, luciferase luminescence, HEK293 lucGAA850. HEK293 lucGAA850 FXN promoter luciferase reporter, 24 h; percent of 10 µM SAHA response. activation, % at 6 µM. actives 0.56% (n = 360,000). AID 540364, 2011;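 active = activation above the average of all compounds screened plus 3 SD, cutoff fixed separately per campaign, cut at about 7.5% in these data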
GAA30 counter: GAA30 FXN promoter activators, confirmation, counter-screen for GAA850 frataxin promoter activator project, cell-based, luminescence, HEK293, lucGAA30, triplicate | HEK293 lucGAA30 FXN promoter luciferase, 24 h; DMSO = 0%, 5 µM ipriflavone = 100% | activation, % at 6 µM | shares compounds with FXN GAA850 act | actives 66% (n = 1,900);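 active = mean activation above the mean of solvent-only control wells plus 3 SD, cut at about 22% in these data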;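 also: counterscreen of GAA850 promoter hits where activity marks nonselective or luminescence artifacts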
FXN GAA850 conf: FXN GAA850 promoter activators in reporter cells, confirmation, cell-based, luminescence, HEK293 lucGAA850, triplicate; AID 588351, 2011; HEK293 lucGAA850 FXN promoter luciferase reporter, 24 h; 100% = activation by SAHA; shares compounds with FXN GAA850 act; activation, % at 6 µM; actives 86% (n = 1,900);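 active = mean activation above a set limit taken from the primary screen, cut at about 8% in these data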
Hits are given with their value; – = inactive; ? = inconclusive; · = no result given.

SMILES	esBAF inh	MITF TRPM1 HTS	Wnt act	C2C12 statin	FXN GAA850 act	GAA30 counter	FXN GAA850 conf
CN(Cc1ccccc1)c1nc(N)c([N+](=O)[O-])c(NCc2ccccc2)n1	·	–	·	·	7.7	35	12
O=C(C[C@@H]1CC[C@@H](NC(=O)Nc2ccc(F)cc2)[C@@H](CO)O1)NCc1ccccn1	–	·	·	–	·	·	·
CC=Cc1ccc2n(c1=O)C[C@@H]1[C@@H](CO)[C@H](C(=O)NC3CCCC3)N(Cc3ccncc3)[C@H]21 (mixture of isomers)	–	·	·	–	·	·	·
COc1ccc(OC)c(NC(=O)C2CCCN(S(=O)(=O)c3c(C)nn(C)c3C)C2)c1 (stereo not given)	–	–	–	–	14	–	9.3
CCOC(=O)c1sc(SC)c2c1CCC/C2=N/OC	–	–	–	–	–	·	·
CCc1nnc(NC(=O)c2cccc(NC(=O)C(C)C)c2)s1	·	–	–	·	–	·	·
COc1ccc(C=NNC(=S)NN=Cc2ccc(OC)c(OC)c2)cc1OC	–	–	–	–	8.7	87	31
CC1CC(=O)c2cc(-c3ccccc3)oc2C1 (stereo not given)	–	·	–	–	–	·	·
COC(=O)c1c(NC(=O)CN2CCC3(O)CCCCC3C2c2ccc(OC)cc2OC)sc(C)c1C (stereo not given)	·	–	–	·	10	26	–
CC(NS(=O)(=O)c1ccc(Br)cc1)C(c1cccs1)N1CCN(C)CC1 (stereo not given)	–	·	–	–	17	–	–
Cc1ccc(Nc2nc(N)c([N+](=O)[O-])c(NCc3ccco3)n2)cc1	·	–	–	·	8.9	67	34
CC(=O)c1ccc(NC(=S)NC(=O)c2c(Cl)c(C)nn2C)cc1	–	–	·	–	8.8	23	–
C[C@H]1CN([C@@H](C)CO)C(=O)c2cc(/C=C/c3ccccc3)cnc2O[C@H]1CN(C)C(=O)Nc1ccc(C(F)(F)F)cc1	–	·	·	–	·	·	·
COCC(=O)N(C)C[C@@H]1Oc2ncc(C#C[C@@H](C)O)cc2C(=O)N([C@H](C)CO)C[C@@H]1C	–	·	·	–	·	·	·
COc1ccc(-c2cc(C(F)(F)F)nc(S(=O)(=O)CCCC(=O)Nc3cccc(O)c3)n2)cc1OC	·	·	–	·	9.3	40	32
O=c1oc2c(CN3CCCCC3)c(O)ccc2cc1-c1nc2ccccc2[nH]1	–	–	–	–	–	·	·
CN(CC(=O)Nc1ccc(Cl)c(C(F)(F)F)c1)C(=O)CCCNC(=O)c1ccc(Cl)cc1	?	–	–	–	15	65	26
N#CCSc1ccc2nc(-c3ccccc3)cn2n1	51.4	–	–	–	7.7	119.2	30.9
O=C(N/N=C/c1ccncc1)c1ccccc1	–	–	·	–	–	·	·
O=C(N[C@H]1C=C[C@H](CC(=O)N2CCOCC2)O[C@H]1CO)c1ccccn1	–	·	·	–	·	·	·
CCCc1cn(CC[C@H]2CC[C@H](NS(=O)(=O)c3ccc(-c4ccccc4)cc3)[C@@H](CO)O2)nn1	–	·	·	–	·	·	·
O=[N+]([O-])c1ccc(Sc2nc3ccccc3o2)c([N+](=O)[O-])c1	–	–	–	–	16	–	46
N/C(=N/OC(=O)c1ccccc1Cl)c1ncc([N+](=O)[O-])s1	·	·	–	·	14.5	103.4	50.7
C=CCn1c(-c2csc(-c3ccc(OC)c(OC)c3)n2)n[nH]c1=S	·	–	–	·	7.6	–	11
Cc1cc(-c2nnco2)c(C)n1-c1ccc(F)cc1	–	–	–	–	7.7	53	22
SMILES	esBAF inh	MITF TRPM1 HTS	Wnt act	C2C12 statin	FXN GAA850 act	GAA30 counter	FXN GAA850 conf
COc1ccc(-c2nc(-c3ccc(O)cc3O)cs2)cc1OC	–	–	–	–	8.7	75	36
COc1ccc(-c2coc3cc(OC)ccc3c2=O)cc1	–	–	–	–	–	·	·
COc1ccccc1-c1ccc2c(c1)[C@H]1[C@H](CCN1S(=O)(=O)c1ccccc1F)[C@H](CO)N2	–	·	·	–	·	·	·
COCC(=O)Nc1ccc2c(c1)C(=O)N(C)C[C@H](OC)[C@H](C)CN(Cc1cccc(F)c1)[C@H](C)CO2	–	·	·	–	·	·	·
Cc1cc(C(=O)CSc2nc3ccc(Cl)cc3[nH]2)c(C)n1C	–	–	·	–	–	·	·
CSC1=C(C#N)C(c2ccccc2C)C(C#N)=C(N)N1 (stereo not given)	–	–	·	–	11.0	25.3	14.8
C=CCn1nnc2sc3c(c2c1=O)CCC(C)C3 (stereo not given)	·	–	·	·	8.7	71	30
CO[C@H]1CN(C)C(=O)c2ccc(NC(=O)C3CCCC3)cc2OC[C@H](C)N(CCC(F)(F)F)C[C@H]1C	–	·	·	–	·	·	·
CCOc1ccc(-c2cn3ccccc3n2)cc1[N+](=O)[O-]	·	–	–	·	9.2	121	40
C=CCn1c(-c2cccs2)nc2nc3ccccc3nc21	46	–	–	–	8.1	80	24
C[C@@H]1CN([C@H](C)CO)C(=O)c2cc(NC(=O)CCC(F)(F)F)ccc2O[C@@H](C)CCCCO[C@H]1CN(C)S(=O)(=O)c1cccs1	–	·	·	·	·	·	·
CCC(=O)N1CCN(c2ccc(NC(=O)c3ccc([N+](=O)[O-])o3)cc2Cl)CC1	·	–	–	·	9.3	42	26
O=C(N/N=C\c1ccco1)Nc1cccc(Cl)c1	·	–	48.3	·	9.0	102.6	37.6
C[C@@H]1CN([C@H](C)CO)C(=O)Cc2cc(NC(=O)Nc3ccc(F)cc3)ccc2O[C@H]1CN(C)C(=O)Nc1ccccc1	–	·	·	–	·	·	·
CC(=O)c1ccc2noc(-c3ccc(C)cc3)c2c1	·	–	–	·	–	·	·
O=C1[C@H]2[C@@H](C(=O)N1c1cccc3ccccc13)C1(C(=O)c3ccccc3C1=O)N1CCC[C@@H]21	–	–	–	–	9.4	37.4	15.9
CC1CCCN(C(=O)c2nn(C)c3c2CSc2ccccc2-3)C1 (stereo not given)	–	·	–	–	9.6	30.0	12.0
CCOc1cc(N2CCOCC2)c(OCC)cc1NC(=O)CN1C(=O)NC2(CCCCCCC2)C1=O	–	–	–	–	–	·	·
Cc1cc(Nc2c(C)n(C)n(-c3ccccc3)c2=O)n2c(nc3ccccc32)c1C#N	–	–	–	–	–	·	·
